Compound activity as filed in PubChem BioAssay.
Compounds with a hit are over-represented: about 4.6% of the library has one in this group of screens.
UCHL1 inh – inhibitors of human UCHL1 deubiquitinase. 47,000 compounds, 0.2% hits. Ubiquitin carboxyl-terminal hydrolase isozyme L1 (Homo sapiens), P09936. inhibition, % at 20 µM. purified UCHL1, Ub-rhodamine cleavage fluorescence
USP8 inh – inhibitors of human USP8 deubiquitinase; AID 1645853, 2021; inhibition, % at 20 µM; 47,000 compounds, 4.2% hits; purified USP8, Ub-rhodamine cleavage fluorescence, 30 min
USP7 inh – inhibitors of human USP7 deubiquitinase; purified USP7, Ub-rhodamine cleavage fluorescence; 47,000 compounds, 0.3% hits; Ubiquitin carboxyl-terminal hydrolase 7 (Homo sapiens), Q93009; inhibition, % at 20 µM
USP10 block – inhibitors of human USP10 deubiquitinase | Ubiquitin carboxyl-terminal hydrolase 10 (Homo sapiens), Q14694 | purified USP10, Ub-rhodamine fluorescence, 60 min | inhibition, % at 20 µM | 47,000 compounds, 1.1% hits | AID 1645856, 2021
Target sequence (Q14694 whole entry, looked up): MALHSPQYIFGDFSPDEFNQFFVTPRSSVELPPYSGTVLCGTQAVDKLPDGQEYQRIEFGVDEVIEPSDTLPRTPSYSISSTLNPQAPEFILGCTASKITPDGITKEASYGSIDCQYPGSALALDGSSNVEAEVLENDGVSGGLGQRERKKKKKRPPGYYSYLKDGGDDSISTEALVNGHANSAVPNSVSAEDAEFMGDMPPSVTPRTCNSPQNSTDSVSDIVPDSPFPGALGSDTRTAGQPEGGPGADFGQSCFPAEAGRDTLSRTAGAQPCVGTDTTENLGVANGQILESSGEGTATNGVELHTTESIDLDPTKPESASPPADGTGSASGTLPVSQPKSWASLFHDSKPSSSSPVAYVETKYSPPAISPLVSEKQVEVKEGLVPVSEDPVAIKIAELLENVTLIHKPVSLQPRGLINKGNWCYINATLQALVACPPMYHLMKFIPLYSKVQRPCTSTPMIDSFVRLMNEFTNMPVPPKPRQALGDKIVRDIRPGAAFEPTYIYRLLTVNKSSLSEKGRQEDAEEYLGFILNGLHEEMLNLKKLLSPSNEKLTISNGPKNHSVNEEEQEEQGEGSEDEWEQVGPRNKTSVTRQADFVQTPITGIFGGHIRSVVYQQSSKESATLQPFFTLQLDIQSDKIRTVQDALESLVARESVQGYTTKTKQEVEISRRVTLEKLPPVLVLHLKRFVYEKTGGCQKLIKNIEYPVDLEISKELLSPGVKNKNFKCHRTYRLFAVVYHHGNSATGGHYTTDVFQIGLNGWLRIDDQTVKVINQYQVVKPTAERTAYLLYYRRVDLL
Numbers without * were called inactive. Cut-off read from the data, not from the text of the source: active = inhibition above about 30%; inactive = the rest.

SMILES	UCHL1 inh	USP8 inh	USP7 inh	USP10 block
COc1ccc(CCNC(=O)Cn2c(=O)n(CCCCC(=O)NCc3ccc4c(c3)OCO4)c(=O)c3ccccc32)cc1OC	4.0	-3.4	9.0	19.1
COc1ccc(C2CCNc3ccccc3N2)cc1 (configuration not stated)	-6.6	36.9*	-5.2	-5.3
COc1ccccc1NS(=O)(=O)c1ccc2oc(Nc3ccc4c(c3)CCC4)nc2c1	5.9	50.8*	10.2	27.0
Cc1cccc(S(=O)(=O)N2CCCn3c(CN4CCCCC4)nnc3C2)c1	-0.7	-17.1	8.4	0.7
Cc1cccc(NC(=O)Cn2c(=O)n(-c3cc(C)cc(C)c3)c(=O)c3sccc32)c1	2.3	24.5	5.3	19.5
N=C1/C(=C/c2cn(Cc3ccccc3)c3ccccc23)C(=O)N=C2SC(C(F)(F)F)=NN12	-0.2	10.3	9.6	43.4*
Cc1nn(-c2ccc(Cl)cc2)c2[nH]c(=O)c(CNCc3cccs3)cc12	-4.0	76.7*	3.6	5.6
Cn1ncc(Cl)c1C1CCCCCN1C(=O)c1cccnc1 (configuration not stated)	-0.1	-2.4	2.2	-1.8
Cc1cccc(CSCCNC(=O)CN2C(=O)c3cccc4cccc2c34)c1	-4.3	0.1	-3.6	-1.1
Cc1nc(Sc2ncccn2)c(C#N)c(C)c1Br	-1.5	-1.4	-2.5	-0.6
Cc1ccc(S(=O)(=O)N2CCC3(CC2)NCCN=C3NC2CCCC2)cc1C	0.1	-13.0	3.9	-2.5
COc1ccc(NC(=O)Cn2cc(C(=O)c3ccc(C)cc3)c(=O)c3ccccc32)cc1	2.5	48.7*	10.6	37.9*
O=C(Nc1ccccc1)c1c(O)c2cnn(Cc3ccccc3)c2[nH]c1=O	-0.1	56.8*	4.7	3.0
Cc1ccc(C)c(NC(=O)NCCc2cn(C)c3ncccc23)c1	2.8	14.1	2.2	-1.1
CN1C(=O)COc2ccccc2CCCC[C@@H]2[C@H]1CCCN2C(=O)c1cnco1	-3.1	-3.5	-1.4	-0.5
CCCc1cc(=O)n2[nH]c(-c3ccccc3)cc2n1	0.3	-3.1	3.1	1.0
Cc1ccc(Cn2nccc2NC(=O)c2cc(=O)c3ccccc3o2)cc1	1.4	0.0	3.3	1.6
COc1ccc(OC)c(C2c3[nH]c4ccccc4c3C[C@@H]3C(=O)N(C4CC4)CC(=O)N23)c1 (some centres not stated)	-10.6	-26.0	-14.2	-0.3
COc1ccc(C(=O)COC(=O)/C=C/c2ccc(S(=O)(=O)Nc3cccc(S(N)(=O)=O)c3)cc2)cc1	5.1	-6.2	5.0	22.6
Cc1nc(C2COCCN2C(=O)CN2CCCCCC2=O)cc(=O)[nH]1 (configuration not stated)	1.1	13.6	3.9	0.3
COc1ccc(OCCn2c(=O)c(C#N)c3n(c2=O)CCC3)cc1	-6.9	20.4	-3.4	-1.4
c1cnc(N2CCN(c3nc(-c4cccnc4)nc4ccccc34)CC2)nc1	1.6	2.0	-1.7	-5.7
O=C(Cc1nnc(NC(=O)Nc2ccc3c(c2)OCO3)s1)NCc1ccccc1	1.2	48.1*	13.9	33.6*
CN(C(=O)c1cccs1)c1nc2c(s1)CCc1occc1-2	1.0	6.1	-13.8	3.7
COc1cccc2cc(C(=O)C3=C(O)C(=O)N(CCCN(C)C)C3c3ccco3)oc12 (configuration not stated)	0.0	43.9*	0.9	-4.7
SMILES	UCHL1 inh	USP8 inh	USP7 inh	USP10 block
Cc1ccc(NC(=O)CC2Nc3ccccc3NC2=O)cc1[N+](=O)[O-] (configuration not stated)	-0.2	65.8*	11.9	0.1
O=C(O)c1cn(Cc2ccc(F)cc2)c(=O)c2ccccc12	-5.1	13.7	-6.6	-0.4
O=c1cc(CN2CCN(Cc3ccccc3)CC2)c2cc3c(cc2o1)CCC3	-1.4	-8.5	-2.3	-0.5
O=C1Nc2c(Cl)cc(Cl)cc2C1(O)c1sc(NC2CCCCC2)nc1-c1ccccc1 (configuration not stated)	-0.7	87.4*	3.4	4.4
COc1ccc(CCNCc2cc3c(C(C)(C)C)nn(-c4ccccc4)c3[nH]c2=O)cc1OC	0.4	45.8*	3.9	0.0
COc1ccc(-c2cc(C)no2)cc1S(=O)(=O)Nc1ccc(-c2ccno2)cc1	0.7	58.7*	1.2	3.9
COCCn1cc(NC(=O)N2CCN(c3ccccc3F)CC2)c2ccccc21	1.2	54.2*	-1.3	-3.0
COc1cc(NC(=O)c2ccco2)c(C(=O)OCC(=O)c2c[nH]c3ccccc23)cc1OC	-6.0	43.6*	-13.7	-0.7
